Data: ChEMBL document CHEMBL4513146, “CO-ADD screening of Karazin Kharkiv National University (Ukraine) compounds”
Results with a measured potency or affinity are listed apart.

What follows are compounds tested on Cryptococcus neoformans. Conditions: Concentration 32 ug.mL-1; ASSAY_TEST Inhibition of Fungal Growth; detection method Resazurin; Absorption (OD600-OD570); plate type 384well; NBS; CORNING #3640.
`Cc1ccc(-c2ccc3nn(Cc4ccc5c(c4)OCO5)c(=O)n3n2)cc1C` showed an Inhibition of -18.91%. For `COc1cccc(-n2ccn3c(=O)n(Cc4ccc([N+](=O)[O-])cc4)nc3c2=O)c1`, the Inhibition was -8.87%. `COc1ccc(N2CCN(C(=O)Cn3nc4c(Sc5cccc(C)c5)nccn4c3=O)CC2)cc1` was tested, and the Inhibition was -17.29%. `CCOC(=O)c1ccccc1NC(=O)Cn1nc2c(Oc3cccc(C)c3C)nccn2c1=O` was tested, and the Inhibition was -7.85%. `Cc1ccc(-c2ccc3nn(Cc4ccc(N5CCCC5=O)cc4)c(=O)n3n2)cc1` showed an Inhibition of -7.16%. Compound `COc1ccc(NC(=O)c2ccc3nn(CC(=O)N4CCN(c5ccccc5)CC4)c(=O)n3c2)cc1` has an Inhibition of -6.91%. For `Cc1nnc2ccc(S(=O)(=O)N(Cc3ccccc3Cl)c3cccc(F)c3)cn12`, the Inhibition was -10.07%. `Cc1ccc(-c2ccc3nn(CC(=O)NC4CCCCC4)c(=O)n3n2)cc1C` showed an Inhibition of -9.98%. Compound `Cc1ccc(-c2ccc3nnc(CCC(=O)NCc4ccc(C(C)C)cc4)n3n2)cc1C` has an Inhibition of -18.09%. `O=C(Cn1nc2c(SC3CCCCC3)nccn2c1=O)Nc1cccc(Cl)c1` was tested, and the Inhibition was -17.97%. With `CC(C)Cn1c(=O)c2sccc2n2c(=O)n(CC(=O)N3CCC(Cc4ccccc4)CC3)nc12` the Inhibition was -94.76%. `CCc1nnc2ccc(S(=O)(=O)N(Cc3ccccc3F)c3ccc(OC)cc3)cn12` showed an Inhibition of -4.31%. `Cc1cccc(NC(=O)Cn2nc3c4cc(-c5ccc(Cl)cc5)nn4ccn3c2=O)c1` was tested, and the Inhibition was -21.44%. For `CC(C)(C)OC(=O)N1CCC(NC(=O)CCc2nnc3ccc(-c4ccccc4)nn23)CC1`, the Inhibition was -4.02%.
